Assay outcomes (PubChem)
NPC1 prom act: NPC1 promoter activation; Potency, µM (highest dose often 9.22 µM), without a hit: at the highest dose activation, hits mostly activators; 320,000 tested, 2.4% active; Huh7 NPC1 promoter luciferase reporter, 24 h; AID 485313; further: % of control where 0% means no effect; nearly all actives have a fitted effect of over 60% in size
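In 1536-well qHTS, Huh7 cells harboring an NPC1 promoter–luciferase construct received compound for 24 h; activation was quantified by luminescence following luciferase reagent addition.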
Luc counter: blocks Kinase-Glo luciferase, a counter-screen artifact; Q27757; Kinase-Glo luciferase, ATP luminescence, 8 min; Potency, µM (highest dose often 38.3 µM), inactives show at the top dose activity change, negative = inhibition, hits mostly inhibitors; 200,000 tested, 0.28% active; further: on the % scale 0 is the no-effect control and ±100 the full control effect; nearly all actives have a fitted effect of over 60% in size
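Luminescence was the read-out, taken after 8-minute incubation at ambient temperature. Luciferase turned over luciferin with 10 uM ATP in imidazole pH 7.2 buffer containing KCl, MgCl2, Tween 20 and BSA.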
ELG1 genotoxic: genotoxicity induction in ELG1-luciferase HEK293T cells; 330,000 tested, 1.3% active; AID 504466; Potency, µM (top dose mostly 46 µM), without a hit: top-dose activity change, positive = activation, most hits filed as activators; HEK293T ELG1-luciferase reporter, luminescence, 16 h; further: % of control where 0% means no effect; nearly all actives have a fitted effect of over 60% in size
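DMSO vehicle served as control against compound-treated ELG1-luciferase HEK293T cells; exposure lasted 16 hr at 37 °C and 5% CO2, followed by ONE-Glo luminescence detection after 30 min.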
SMN2 splice enh: increases expression of the SMN2 splice variant | HEK293 SMN2-luciferase splicing reporter, luminescence, 30-36 h | Potency, µM (series often up to 46.1 µM), inactives show top-dose activity change, positive = activation, usual class: activators | 210,000 tested, 2.8% active | AID 1458; further: % of control where 0% means no effect; nearly all actives have a fitted effect of over 55% in size
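HEK293 cells carry an SMN2 minigene-luciferase reporter in which exon 7 inclusion puts luciferase in frame. Cells were seeded at 2000 cells/well, attached for 10-12 hours, then exposed to compounds for 30-36 hours at 37C before ONE-Glo luminescence.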
FLuc modulator: counter-screen for miR-21 project: firefly luciferase inhibitors or activators. purified FLuc, Km substrates, luminescence inhibition. P08659. Potency, µM (top dose mostly 57.5 µM), for inactives: top-dose activity change, negative = inhibition, hits mostly inhibitors. 360,000 tested, 6.9% active;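 further: plate controls were vehicle for no effect and reference inhibitor for full effect; nearly all actives have a fitted effect of over 55% in size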
Target sequence (P08659 whole entry, looked up): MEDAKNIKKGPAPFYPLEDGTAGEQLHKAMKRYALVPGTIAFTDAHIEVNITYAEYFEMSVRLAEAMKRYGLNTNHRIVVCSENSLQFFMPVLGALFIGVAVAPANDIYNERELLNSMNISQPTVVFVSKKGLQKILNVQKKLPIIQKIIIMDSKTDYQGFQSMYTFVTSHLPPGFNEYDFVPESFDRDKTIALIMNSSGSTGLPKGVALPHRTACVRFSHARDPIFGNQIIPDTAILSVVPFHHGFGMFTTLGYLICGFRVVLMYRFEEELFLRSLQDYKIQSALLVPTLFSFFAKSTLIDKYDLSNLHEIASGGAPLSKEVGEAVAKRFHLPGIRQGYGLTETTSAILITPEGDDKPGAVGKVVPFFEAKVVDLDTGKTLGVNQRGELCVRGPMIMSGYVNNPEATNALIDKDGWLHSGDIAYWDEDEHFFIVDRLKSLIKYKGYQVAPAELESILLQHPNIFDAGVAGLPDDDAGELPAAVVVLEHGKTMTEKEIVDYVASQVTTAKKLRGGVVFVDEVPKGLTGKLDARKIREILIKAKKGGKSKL
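Purified P. pyralis luciferase, 10 nM final, with Km-level 10 uM D-luciferin and 10 uM ATP in 50 mM Tris acetate pH 7.5, 10 mM Mg acetate, 0.01% Tween-20, 0.05% BSA; 6-point qHTS titration about 60 µM downward; luminescence read.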
Rab9 promoter act: Rab9 promoter activation | Huh7 Rab9 promoter-luciferase reporter, luminescence, 24 h | Potency, µM (doses to about 9.22 µM), for inactives: top-dose activation, negative = inhibition, actives largely listed as activators | 320,000 tested, 2.8% active | AID 485297; further: % of control where 0% means no effect; nearly all actives have a fitted effect of over 60% in size
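Huh7 cells stably carrying a Rab9 promoter-luciferase reporter, 1500 cells per well in OP-MEM I with 10% FBS, treated with compound 24 hours at 37C. Luciferase activity read by luminescence after 10 minutes with Amplite reagent.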
An asterisk follows results filed as active; u = inconclusive; x = no result given; [ ] = dose if it differs, or a comment. Most compounds without a hit are left out; they make up all but 7.3% or so of the library. The call rests on the fitted dose curve; in most records, active means well fitted curve in the direction sought with a large enough effect; inconclusive means small, poorly fitted or top-dose-only effect, or another doubt; inactive means no such curve, though single readings can be large; an effect the other way counts as inactive or inconclusive. Potency means the concentration at half of the fitted maximal effect.

SMILES	NPC1 prom act	Luc counter	ELG1 genotoxic	SMN2 splice enh	FLuc modulator	Rab9 promoter act
COc1cc(-c2nc3n(n2)C(c2ccc(F)cc2)C(C(N)=O)=C(C)N3)cc(OC)c1OC (configuration not stated)	x	x	x	18%	5%	x
Nc1[nH]n(-c2ccccc2)c(=O)c1N=Nc1ccccc1[N+](=O)[O-]	2µM*	-13%	3.2µM*	u	u	0.56µM*
O=C1C(=O)N(C2CCN(S(=O)(=O)c3ccccc3)CC2)CCN1Cc1ccccc1	x	x	x	x	-2%	x
O=C1C(c2c(O)[nH]c3ccccc23)=Nc2ccccc21	20%	x	x	-16%	-29%	u
CCCCSCCCNC(=O)CN1C(=O)c2cccnc2Oc2ccc(Cl)cc21	x	x	x	x	-17%	x
O=C(OCc1nnc(-c2ccccc2Br)o1)c1ccco1	x	x	1%	x	x	x
CCc1ccc(NC(=O)c2ccc3c(O)c(S(=O)(=O)c4ccccc4)c(=O)[nH]c3c2)cc1	x	x	x	x	4.3µM*	x
Cc1nnc(NC(=O)c2ccc3ccccc3c2)o1	4%	-4%	2%	-13%	24µM*	11%
COc1ccc(NC(=S)Nc2cc(C)[nH]n2)cc1Cl	u	x	15%	x	17µM*	u
O=C(/C=C/c1ccc(Br)cc1)NC(=O)c1ccccc1O	3.5µM*	0%	u	22µM*	0.38µM*	1.8µM*
CC(C)(C)C(=O)NCC(c1ccc2c(c1)OCO2)N1CCOCC1 (configuration not stated)	x	x	x	x	2%	x
Cc1nnc(CN(C)C(=O)c2cc(COc3ccc(C)c(C)c3)on2)o1	11%	x	9%	x	u	17%
O=C(NCc1cccs1)C1CC(c2ccc(Cl)cc2)=NO1 (configuration not stated)	5%	2%	10%	x	u	3%
N/C(=N\OC(=O)c1ccco1)c1ccccn1	20%	13µM*	u	u	8.5µM*	29%
COC(=O)C(C)Oc1ccc(-c2nccc(-c3cccs3)n2)cc1 (configuration not stated)	18%	4%	11%	u	17µM*	24%
CCC(=O)N1CCc2cc(Br)cc(S(=O)(=O)N3CCC(C(=O)Nc4ccccc4CC)CC3)c21	x	x	x	17%	3%	x
CCOc1ccc(NC(=O)Nc2ccc3c(c2)nc(C)n3C)cc1	2%	x	5%	x	u	13%
CCOC(=O)c1cc2ccc3ccccc3c2oc1=O	-10%	x	4%	x	-15%	0%
CCOc1ccc(OCC)c(NC(=O)c2cc(-c3cccs3)nc3ccccc23)c1	x	x	x	7%	-3%	x
Cn1c(=O)oc2cc(S(=O)(=O)NC(Cc3ccccc3)C(=O)Nc3ccc(F)cc3)ccc21 (configuration not stated)	x	x	x	7%	0%	x
CCOc1ccc(N=NC2C(=O)N(C(N)=S)N=C2C)cc1 (configuration not stated)	2.8µM*	x	18µM*	x	3.8µM*	4µM*
CCCN(CCC)C(=O)Cn1nnc2sc(-c3ccccc3)cc2c1=O	x	x	x	-6%	-1%	x
CCc1ccc(CNC(=O)c2ccc3c(c2)nc2n3CCCCC2)cc1	x	x	x	x	13µM*	x
O=C(Nc1ccc2c(c1)OCO2)c1ccccn1	1.8µM*	x	u	x	9.5µM*	1.4µM*
Cc1cc(Nc2ccccc2)n(-c2ccccc2)n1	-6%	-5%	13%	3%	1%	-1%
SMILES	NPC1 prom act	Luc counter	ELG1 genotoxic	SMN2 splice enh	FLuc modulator	Rab9 promoter act
CC(C)C(=O)Nc1cccc(-c2csc(-c3ccccc3)n2)c1	-2%	-2%	-1%	u	17µM*	-1%
CC(C)[C@H](CO)Nc1nc(Nc2cccc(Cl)c2)c2ncn(C(C)C)c2n1	x	1%	x	x	x	x
Cc1ccc(-n2ncc(C(=O)N3CCCCC3)c2C2CCN(C(=O)OC(C)(C)C)CC2)c(C)c1	x	x	x	x	5%	x
CCSc1nn(CC(=O)Nc2cccc(CC)c2)c(N)c1S(=O)(=O)c1ccccc1	x	x	x	x	-12%	x
Cc1cc(C(=O)COC(=O)[C@H](C)NC(=O)c2ccco2)c(C)n1Cc1ccco1	-2%	-3%	5%	4%	7.6µM*	5%
O=C(O)c1ccc(N/N=C/c2cc3cc4c(cc3nc2Cl)OCCO4)cc1	0.28µM*	x	1.2µM*	x	0.024µM*	0.1µM*
Cc1ccccc1NC(=O)c1ccc2ccccc2c1	u	x	u	x	15µM*	u
CCCOc1ccc(-c2nc(=S)[nH][nH]2)cc1	28%	7%	u	13µM*	u	u
O=C(Nc1nc(-c2ccccc2)cs1)c1ccc(Br)o1	11%	-5%	6%	-5%	24µM*	20%
CCN(CC)CC(=O)Nc1ccc2c(c1)Nc1ccccc1CC2	18%	0%	0%	-2%	12µM*	u
c1ccc(-c2nc3c4ccccc4ccn3c2CN2CCOCC2)cc1	-3%	x	u	x	4.8µM*	12%
COC(=O)c1ccccc1N=Nc1c(N)n[nH]c1N	5%	x	-5%	x	-14%	7%
CCOc1ccc2nc(N3C(=O)/C(=C/c4ccccc4)NC3=S)sc2c1	u	x	u	x	6µM*	u
O=C(Nc1cc(S(=O)(=O)N2CCOCC2)ccc1Cl)c1cc2ccccc2o1	-6%	x	-1%	x	x	2%
Cc1cc(C)c2oc(-c3cccc(NC(=O)c4ccc(Br)o4)c3)nc2c1	x	x	x	16%	u	x
Fc1ccccc1CSCc1nc2ccccc2[nH]1	4µM*	-1%	u	10µM*	17µM*	2.8µM*
COc1ccc(OCC(=O)Nc2ccc(NC(=O)c3cccs3)cc2)cc1	1%	x	12%	x	4%	3%
CCC(=O)Nc1cccc(-c2nnc(SCC(=O)NCc3ccco3)n2C)c1	-2%	-6%	0%	2%	-2%	-2%
O=C(Nc1ccccc1NC(=O)c1ccco1)c1ccccc1	-2%	x	-2%	x	0%	-4%
O=C(NCc1ccc(Cl)cc1)C1CCCN(c2ncnc3onc(-c4ccc(F)cc4)c23)C1 (configuration not stated)	x	x	x	x	-11%	x
Fc1ccc(-c2nc(-c3cnccn3)no2)c(Cl)c1	0.45µM*	x	u	x	2.4µM*	0.32µM*
Cn1cccc1C(=O)c1ccc(Cl)cc1Cl	7%	14%	3%	-15%	-4%	1%
Cc1cc(N2CCOCC2)n2ncc(-c3ccccc3)c2n1	0.56µM*	-10%	0.18µM*	2.2µM*	0.34µM*	0.71µM*
